12-LOX inh: ALOX12 (human) lipoxygenase inhibition; P18054; purified 12hLO, xylenol orange hydroperoxide absorbance; Potency, µM (series often up to 108 µM), inactives show at the top dose activity change, negative = inhibition, usual class: inhibitors; 1.1% of 580,000 active; also: potency is read from the fitted curve at half-maximal effect; % is scaled to controls: 0 for no effect and ±100 for the full control effect
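Hydroperoxide product was detected by ferrous iron/xylenol orange as the 573 to 405 nm absorbance ratio. Arachidonic acid at 40 uM (final) was turned over for 30 min at room temperature by 150 nM human 12hLO, pH 7.0 Hepes buffer, after 15 min compound preincubation.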
IL2 activator: activates IL-2 in a cell-based reporter assay. IL-2 activation reporter assay, cell-based qHTS; stimulated with anti-CD3/CD4/CD28 beads; in transgenic mouse T cells. activation, % (series mostly up to about 46 µM). 0.065% of 360,000 active. AID 652025; in the data active = activation above about 50%; inconclusive = mostly about 30% to 49%; also: 0% is about no effect
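EGFP and DsRed fluorescence is measured by plate cytometry in unstimulated transgenic mouse T cells exposed to compound for 60 minutes, then stimulated 18 hours at 37 degrees C with anti-CD3/anti-CD4 beads plus anti-CD28.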
a7 integrin act: integrin-mediated muscular dystrophy alleviation activation | alpha7betagal myoblasts, beta-gal FDG fluorescence, 48 h | Potency, µM (top dose mostly 38.3 µM), for the others: at the top dose activation, usual class: activators | 0.064% of 350,000 active;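 also: potency is read from the fitted curve at half-maximal effect; 100% = response of the positive control SU9516; nearly all actives have a fitted effect of over 60% in size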
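Alpha7betagal+/- myoblasts (passage 13) were plated 16-24 hr, then exposed to compounds (1:260 dilution of DMSO stock) for 48 hours at 37C. After MPER lysis, β-galactosidase reporter activity was read as FDG fluorescence (ex 480/em 540) after 30 minutes.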
Nrf2 ARE act: activates Nrf2 signaling; AREc32 ARE-luciferase reporter (MCF7-derived line), luminescence, 24 h; 0.31% of 410,000 active; Potency, µM (highest dose often 46.1 µM), inactives show at the top dose activation, hits mostly activators; also: potency is read from the fitted curve at half-maximal effect; % of control where 0% means no effect; nearly all actives have a fitted effect of over 65% in size
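Nrf2 activation is followed as ARE-luciferase induction in the AREc32 line after one day of compound treatment; luminescence is read with Steady-Glo.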
uPA surface inh: inhibitors of cell surface uPA generation | 0.31% of 330,000 active | Potency, µM (titrated, usually from 38.3 µM), without a hit: at the highest dose activity change, negative = inhibition, hits mostly inhibitors | cell surface uPA generation assay, qHTS; active = well fitted inhibition curve with a large enough effect; inconclusive = small, poorly fitted or top-dose-only effect; inactive = no such curve, though single readings can be large or run the other way; tested in mouse RAW 264.7 cells; also: potency is read from the fitted curve at half-maximal effect; % is scaled to controls: 0 for no effect and ±100 for the full control effect; nearly all actives have a fitted effect of over 55% in size
The depositor's hits bear a star; ? = inconclusive; / = no result given; [ ] = remark or other dose. In the library only some 1.5% were active in any assay of this set; here they are far more common. Unless noted, calls follow the shape of the dose curve; as a rule, active = well fitted curve in the direction sought with a large enough effect; inconclusive = small, poorly fitted or top-dose-only effect, or another doubt; inactive = no such curve, though single readings can be large; an effect the other way counts as inactive or inconclusive.

SMILES	12-LOX inh	IL2 activator	a7 integrin act	Nrf2 ARE act	uPA surface inh
COc1cc(CN2CCN(S(=O)(=O)c3ccccc3)CC2)cc(OC)c1O	1.8%	/	/	14.6%	/
N#C/C(=C\C=C\c1ccccc1)c1nc(-c2ccc3c(c2)OCO3)cs1	-4.3%	94.6*	12.7%	-0.3%	-0.7%
Cc1ccc(C(=O)Nc2nc3ccc(S(C)(=O)=O)cc3s2)o1	39.7%	0.7	11.6%	2.7%	-11.6%
Cc1ccc(OC2(C(=O)NC(C)c3cn4ncsc4n3)CCNCC2)cc1 (configuration not stated)	14.1µM*	/	/	/	/
COc1ccc(-c2nn(-c3ccccc3)cc2C(=O)NCCN2CCOCC2)cc1	-4.8%	/	/	/	/
Fc1ccc(/C=N/Nc2ccc(Cl)c(Cl)c2)cc1F	5.01µM*	/	/	/	/
S=C1SCN(Cc2ccccc2)CN1Cc1ccccc1	7.0%	-4.5	-66.4%	?	-1.2%
Cc1ccc2c(c1)c(/C=C/c1cc[n+](C)cc1)c(C)n2C	?	3.9	-49.6%	-2.2%	-1.5%
c1ccc(N=Nc2cn[nH]c2-c2ccco2)cc1	4.8%	-0.9	-2.1%	10µM*	-0.3%
Cn1c(SCC(=O)c2ccc(O)c(O)c2)nnc1-c1ccccc1	-21.2%	4.4	-57.2%	0.4%	?
c1ccc(CSc2ncnc3sccc23)cc1	1.3%	-0.3	-11.1%	11.2µM*	?
O=C(/C=C/c1cccs1)N(Cc1ccco1)C1CC1	-51.6%	/	/	/	/
Oc1ccc(Br)cc1/C=N/n1c(COc2ccccc2)n[nH]c1=S	8.91µM*	-1.0	10.6%	2.3%	?
CCN(CC)C(=O)[C@@H]1CCC[C@@H](NCc2nccn2C)CN(C)C(=O)C1	36.4%[176 µM]	/	/	/	/
CCOC(=O)c1ccc(S(=O)(=O)NNC(=O)c2ccc3c(c2)nc(C)n3CC)cc1	-11.3%	-0.2	36.4%	-0.7%	13.1%
COc1ccc2c(COC(=O)c3ccccc3C)cc(=O)oc2c1	5.1%	/	/	/	/
S=C(NCc1ccc2[nH]c3c(c2c1)CCCC3)Nc1ccccc1	39.8µM*	2.1	-36.4%	2.9%	6.9%
O=C(O)C1=C[C@H](c2ccc(Br)cc2)C[C@H](OCCCCO)O1	35.5µM*	-0.6	3.9%	0.1%	-1.2%
Cc1cccc2[nH]c(C3CCN(C(=O)C4CC5(CCNCC5)CN4)CC3)nc12 (configuration not stated)	75.4%	/	/	/	/
O=C(c1ccsc1)N(Cc1cccs1)C1CC1	25.1%	/	/	/	/
N#C/C(=C\c1ccccc1)c1ccccn1	-22.6%	0.3	8.8%	?	-22.7%
Cc1ccccc1CN1CCN(C(=O)c2cccc3ccccc23)CC1	2.82µM*	0.4	-0.6%	-0.2%	5.3%
Cc1cc(Cl)ccc1NC(=S)NCCc1ccc(Cl)cc1	22.4µM*	-3.4	22.5%	-0.3%	4.0%
O=c1c2nc(Nc3ccc(C(F)(F)F)cc3)ccc2ncn1C1CC1	0.9%[176 µM]	/	/	/	/
COC(=O)c1c(C)[nH]c(C(=O)CSc2nncn2C(C)C)c1C	-2.1%	/	/	/	/
SMILES	12-LOX inh	IL2 activator	a7 integrin act	Nrf2 ARE act	uPA surface inh
COc1cccc(-n2c(Cc3cc(=O)[nH]c(=O)[nH]3)nnc2SCC(=O)N2CCCCC2)c1	8.91µM*	0.4	-10.3%	0.3%	1.4%
COc1cc(OC)c(OC)cc1CNC(=O)c1cc(Cl)ccc1O	19.4%	/	/	/	/
CCOc1ccc(/C=N/Nc2ccccn2)cc1	-7.0%	-0.2	11.4%	-0.5%	6.31µM*
O=C(c1ccccn1)N1CCC2(CC1)CC(N(Cc1ccc(F)cc1)C1CC1)CCO2 (configuration not stated)	7.8%	/	/	/	/
COC(=O)C1SCC2C(=O)N(Cc3ccc(F)cc3)CC(=O)N21 (configuration not stated)	-12.7%	-0.1	8.91µM*	-0.3%	-10.1%
Nc1c(C(=O)Nc2ccccc2F)sc2nc(Cc3ccccc3)cc(C(F)(F)F)c12	18.6%	51.1*	11.8%	0.0%	/
O=c1cc(CSc2ccc(Cl)cc2)[nH]c2[nH]n(-c3ccccc3)c(=O)c12	39.8µM*	-1.3	-18.6%	-0.1%	1.5%
COc1ccc(Cl)cc1C=CC=Nc1ccccc1O	?	-3.9	-47.7%	10µM*	-8.0%
